Results with a measured potency or affinity are listed apart.
The compounds below were run against Protein disulfide-isomerase (Homo sapiens) (UniProt P07237) (assay: PDI inhibitors, insulin aggregation turbidity, dose response, biochemical, absorbance, cherry-picked samples (AID 602350;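 also: 0% = neutral controls and -100% = rutin hydrate positive control wells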)). Details: recombinant PDI insulin aggregation, absorbance 650 nm, 90 min; series mostly up to 19.5 µM; activity change, negative = inhibition: at the top concentration;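 active = absorbance falls by 30% or more versus neutral controls, with a potency fitted within twice the top valid dose; inconclusive = no clear call, values can overlap the other calls; inactive = change opposite to expected direction, plus the rest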.
Chain of Protein disulfide-isomerase (Homo sapiens) (P07237 whole entry, looked up): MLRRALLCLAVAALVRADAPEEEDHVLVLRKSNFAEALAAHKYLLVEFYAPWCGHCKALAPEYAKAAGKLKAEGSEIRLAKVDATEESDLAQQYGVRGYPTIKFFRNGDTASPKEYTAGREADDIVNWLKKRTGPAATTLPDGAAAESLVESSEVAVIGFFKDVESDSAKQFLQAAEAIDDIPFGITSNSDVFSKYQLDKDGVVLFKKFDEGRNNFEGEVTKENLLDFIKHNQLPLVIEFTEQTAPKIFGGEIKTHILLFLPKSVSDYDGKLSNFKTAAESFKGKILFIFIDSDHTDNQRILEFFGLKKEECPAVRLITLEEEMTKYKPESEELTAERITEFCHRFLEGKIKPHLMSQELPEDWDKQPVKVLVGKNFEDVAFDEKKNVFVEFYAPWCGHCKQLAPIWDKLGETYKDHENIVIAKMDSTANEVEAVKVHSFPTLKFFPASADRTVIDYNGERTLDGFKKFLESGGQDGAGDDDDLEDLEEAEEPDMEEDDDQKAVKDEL

Activity change, negative = inhibition, inactive:
O=C(Nc1ccc(Br)cc1F)c1cccnc1 20%, NC(Cc1ccc(C(F)(F)F)cc1)c1csc(Nc2ccc(C(=O)NCCCO)cn2)n1 (configuration not stated) -1.16%, C[C@@H]1CN([C@@H](C)CO)C(=O)Cc2cc(NC(=O)Nc3ccccc3)ccc2O[C@@H]1CN(C)Cc1ccccc1 -3.98%, Cc1ccc(S(=O)(=O)c2ccc(Oc3cccc(C)c3)cc2)cc1 7.71%, CNC[C@@H]1Oc2c(NS(C)(=O)=O)cccc2C(=O)N([C@@H](C)CO)C[C@H]1C -11.5%, O=C(COC(=O)c1ccccc1NC(=O)c1ccco1)NCCC1=CCCCC1 15%, COC(=O)c1ccc(NC(=S)NCCc2cccc(C)c2)cc1 3.66%, CC1(c2ccc3ccccc3c2)NC(=O)N(CC(=O)Nc2cccc(S(=O)(=O)N3CCOCC3)c2)C1=O (configuration not stated) -3.1%, CC1(C(=O)Nc2ccc3c(c2)OCCO3)CCN1C(=O)C1(c2ccc(Cl)cc2)CC1 (configuration not stated) -20.4%, Nc1ccc(C(=O)NN2C(=O)[C@H](Cl)C2c2ccc(Cl)cc2)cc1 (some centres not stated) -2.02%, O=C(NCc1ccccc1)c1cc(C2CCCN(C(=O)C3CCCCC3)C2)on1 (configuration not stated) 7.02%, CC(=O)OC1CCC2C3CCC4=C(CC(F)C(=O)C4)C3CCC12C (configuration not stated) -15%, O=C(CCc1nc(-c2ccccc2F)no1)Nc1ccc(Oc2ccccc2)cc1 2.1%, COCC(=O)N(C)C1(c2nnnn2CCOC(=O)Nc2ccc(Cl)cc2)CCCC1 20.2%, S=C(NCCN1CCOCC1)Nc1ccc(Br)cc1 0.916%, CN(C)c1ccc(/C=C/C(=O)c2ccc(O)cc2)cc1[N+](=O)[O-] -7.14%, CCOC(=O)Oc1c(OC)cc(C(=O)O[C@@H]2C[C@@H]3CN4CCc5c([nH]c6cc(OC)ccc56)[C@H]4C[C@@H]3[C@H](C(=O)OC)[C@H]2OC)cc1OC 6.28%

From PubChem BioAssay AID602350 (Broad Institute, 2012)
